# Measured values: PubChem BioAssay (NCATS)
# Unmarked numbers belong to inactive results. Records with an inconclusive call do not appear. A call without a number means that no potency is given here. The source made the active and inactive calls. Unless noted, the call rests on the fitted dose curve; in most records, active means well fitted curve in the direction sought with a large enough effect; inconclusive means small, poorly fitted or top-dose-only effect, or another doubt; inactive means no such curve, though single readings can be large; an effect the other way counts as inactive or inconclusive.
# Assays:
# [1] = S16 Schwann cell PMP22 intronic element firefly luciferase assay (AID 624032); further: potency means the concentration at half of the fitted maximal effect; nearly all actives have a fitted effect of over 30% in size
# Procedure, shortened: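 Luciferase reporter of PMP22 intronic-element expression in stably transfected S16 rat Schwann cells, read by ONE-Glo luminescence after 24 h compound exposure at 37 C. Activity scaled between DMSO (0%) and positive-control PTC124; concentration-effect curves quality-classified.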
# AA1029 = experiment: qHTS profiling for inhibitors of Plasmodium falciparum proliferation (AID 504749); further: nearly all actives have a fitted effect of over 60% in size; settings: P. falciparum in erythrocytes, SYBR Green DNA, 72 h; series mostly up to 28.7 µM
# Procedure, shortened: (§1)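 Infected RBCs, 0.3% parasitemia/2.5% Hct final; cpd 72 h, 37 C, 5% CO2; lysis buffer with saponin/triton/SYBR Green I, o/n RT dark; FI 485/535; norm. to artemisinin (0.29 uM) and DMSO.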
# CP325 = experiment: as above; settings: P. falciparum in erythrocytes, SYBR Green DNA, 72 h; series mostly up to 28.7 µM
# Procedure, shortened: as §1
# DIV14 = experiment: as above; settings: P. falciparum in erythrocytes, SYBR Green DNA, 72 h; series mostly up to 28.7 µM
# Procedure, shortened: as §1
# SC27B = experiment: as above; settings: P. falciparum in erythrocytes, SYBR Green DNA, 72 h; series mostly up to 28.7 µM
# Procedure, shortened: as §1
# TAB165 = experiment: as above; settings: P. falciparum in erythrocytes, SYBR Green DNA, 72 h; series mostly up to 28.7 µM
# Procedure, shortened: as §1
# [2] = system: HIV-1 nucleocapsid protein NCp7 (binding to TG oligonucleotide); experiment: HIV Nucleocapsid (AID 346; call rule not given here;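 further: potency means the concentration at half of the fitted maximal effect; potency is for inhibitors that block NC binding and lower polarization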); settings: HIV-1 NC / fluorescein-TGTGTGTG probe, fluorescence polarization
# Procedure, shortened: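 NCp7 100 nM + fluorescein TG4xF 10 nM; Hepes pH 7.5/250mM NaCl/1uM ZnCl2/0.004% PEG 20000; 1 hr RT; FP, 45 s exposure; oligo-only wells as negative control.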
# [3] = qHTS Assay for Identification of Small Molecule Agonists for Hypoxia Response Element Signaling Pathway (AID 914; active means well fitted activation curve with a large enough effect in the signal ratio, with a control signal flat, not every such curve was filed as active; the % refers to the signal ratio); settings: ME-180 (cervical carcinoma) HRE-bla reporter, beta-lactamase ratio, CoCl2, 17 h; activation: stronger effect = higher value
# Procedure, shortened: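 Compounds in a titration series were added to ME-180 reporter cells alongside an EC50 level of CoCl2. After 17 hours, beta-lactamase activity was read as the 460nm/530nm emission ratio of CCF4, giving AC50 values.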
structure (smiles),measurement,setting,value
C[C@]12CC[C@H]3[C@@H](CCC4=CC(=O)CC[C@@]43C)[C@@H]1CC[C@@H]2O,Potency,[1],8.09 µM (active)
same,Potency,AA1029,inactive
same,Potency,CP325,inactive
same,Potency,DIV14,inactive
same,Potency,SC27B,inactive
same,Potency,TAB165,inactive
CN1CC[C@@]2(CCCN(C(=O)Oc3ccccc3)C2)C1,Potency,[2],> 20 µM
CC(C)CN1CC[C@@]2(CCCN(C(=O)Oc3ccccc3)C2)C1,activation,[3],-4.64%
